These results are taken from PubChem BioAssay.

Calls of active or inactive are those of the source. Unless noted, no rule for the calls is given here.

Experiment [1] in a line: resazurin metabolic signal in HepG2 cells – cell-based, resazurin fluorescence, 24 h, PK04 Diversity Set, profiling panel (AID 1172). Also: test concentration not given here. As to conditions: HepG2 viability, higher = more signal.
The nature of experiment [2]: budding yeast growth changes without added modifier – OD600, strain BY4716, 24 h, basal condition, primary screen (AID 1173). As to conditions: S. cerevisiae BY4716 growth, OD600, 24 h; higher = more signal, called active from +8 up or from −8 down.
A short description of experiment [3]: viability profiling in MM1S myeloma cells – cell-based, resazurin fluorescence, basal, 24 h, PK04 Diversity Set, profiling panel (AID 1174).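 Also: MM1S multiple myeloma cell line; test concentration not given here.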 Conditions: higher = more signal, called active from +8 up or from −8 down. In general terms: Alamar Blue is a resazurin reagent that responds to reducing activity.
The target of experiment [4] is Dihydroorotate dehydrogenase (quinone), mitochondrial (Plasmodium falciparum (isolate 3D7)) (UniProt Q08210). Briefly: inhibition of P. falciparum DHODH – biochemical, C-terminal His tag, absorbance 600 nm, primary screen (AID 1175).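 Also: recombinant parasite enzyme with a five histidine tag at its C terminus; test concentration not given here.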 As to conditions: PfDHODH enzyme, DCIP absorbance 600 nm; higher = more signal, called active from +8 up or from −8 down.
The nature of experiment [5]: inhibition of PAO1 biofilm formation – strain PAO1, LB-PBS medium, absorbance 600 nm, primary screen (AID 1176). Also: test concentration not given here. As to conditions: P. aeruginosa PAO1 growth/biofilm, A600, 12 h; higher = more signal.
A short description of experiment [6]: growth modulation of vineyard yeast isolate – strain RM11-1a, OD600, basal, 24 h, primary screen (AID 1177).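 Also: cultures grown under basal conditions with no added stressor; test concentration not given here.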 As to conditions: S. cerevisiae RM11-1a growth, OD600, 24 h; higher = more signal, called active from +8 up or from −8 down.
A short description of experiment [7]: growth of efflux-deficient E. coli DRC39 – strain DRC39, OD650, 24 h, E. coli filamentation inducers, primary screen (AID 1178).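 Also: growth measured as culture turbidity by optical density at 650 nm; test concentration not given here.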 As to conditions: E. coli DRC39 acrAB, higher = more signal, called active from +8 up or from −8 down.
Experiment [8] is described as follows: growth of efflux-deficient E. coli DRC39 – strain DRC39, OD650, 48 h, E. coli filamentation inducers, primary screen (AID 1179).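 Also: screen aims at cell division blockers that make cells filament.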 Conditions: E. coli DRC39 delta-acrAB growth, higher = more signal, called active from +8 up or from −8 down.
Experiment [9] in a line: viability profiling in RPMI8226 myeloma cells – cell-based, resazurin fluorescence, basal, 24 h, PK04 Diversity Set, profiling panel (AID 1180).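 Also: RPMI8826 multiple myeloma cell line at 5000 cells per well; test concentration not given here.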 Conditions: higher = more signal.
Experiment [10] has as its target E3 ubiquitin-protein ligase XIAP (Homo sapiens) (UniProt P98170). Briefly: small molecules binding XIAP protein – biophysical, small-molecule microarray, fluorescence 635 nm, primary screen (AID 1181).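 Also: score merges 667 nm emission and signal to noise over triplicate slides.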 As to conditions: higher = more signal.

Sequence of Dihydroorotate dehydrogenase (quinone), mitochondrial (Plasmodium falciparum (isolate 3D7)) (Q08210 whole entry, looked up): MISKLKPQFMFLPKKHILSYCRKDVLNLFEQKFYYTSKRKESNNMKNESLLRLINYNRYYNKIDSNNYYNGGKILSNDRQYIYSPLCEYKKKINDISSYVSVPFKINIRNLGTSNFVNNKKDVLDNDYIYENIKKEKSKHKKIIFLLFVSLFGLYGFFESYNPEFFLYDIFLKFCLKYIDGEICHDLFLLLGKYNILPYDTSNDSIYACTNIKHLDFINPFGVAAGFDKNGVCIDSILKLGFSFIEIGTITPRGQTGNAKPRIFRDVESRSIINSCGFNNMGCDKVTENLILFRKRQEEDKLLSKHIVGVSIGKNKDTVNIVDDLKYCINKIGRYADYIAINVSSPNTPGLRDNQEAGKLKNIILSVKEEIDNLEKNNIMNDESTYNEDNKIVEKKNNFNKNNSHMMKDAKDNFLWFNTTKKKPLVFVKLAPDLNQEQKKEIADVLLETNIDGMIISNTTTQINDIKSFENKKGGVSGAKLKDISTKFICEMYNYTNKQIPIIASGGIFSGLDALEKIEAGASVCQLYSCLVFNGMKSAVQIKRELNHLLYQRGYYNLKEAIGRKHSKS
Sequence of E3 ubiquitin-protein ligase XIAP (Homo sapiens) (P98170 whole entry, looked up): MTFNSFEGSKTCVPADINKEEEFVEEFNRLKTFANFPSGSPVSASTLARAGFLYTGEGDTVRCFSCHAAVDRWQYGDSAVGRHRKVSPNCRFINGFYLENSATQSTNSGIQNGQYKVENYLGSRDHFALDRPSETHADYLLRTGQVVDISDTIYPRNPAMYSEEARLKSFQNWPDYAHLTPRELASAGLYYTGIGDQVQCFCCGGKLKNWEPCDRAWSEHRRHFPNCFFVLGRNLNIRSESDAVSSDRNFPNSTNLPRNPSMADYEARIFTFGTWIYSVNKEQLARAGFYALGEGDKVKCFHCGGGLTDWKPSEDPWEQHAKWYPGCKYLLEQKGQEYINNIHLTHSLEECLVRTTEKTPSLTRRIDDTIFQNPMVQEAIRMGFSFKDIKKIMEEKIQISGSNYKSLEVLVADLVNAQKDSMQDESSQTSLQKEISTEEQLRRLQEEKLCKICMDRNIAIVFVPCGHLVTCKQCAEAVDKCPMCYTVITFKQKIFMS

As to `COc1ccc(O[C@H]2C=C[C@@H](c3ccccc3)O[C@@H]2CON=C2[C@H]3CCn4c(=O)n(-c5ccccc5)c(=O)n4[C@H]3[C@H](O)[C@@H]3O[C@H]23)cc1`, the z-score in [1] is -1.63; in experiment [2], 0.422 (inactive); in experiment [3], -2.53 (inactive); in experiment [5] it was -0.0417 (inactive); in experiment [6], 0.0056 (inactive); in experiment [7] it was 0.694 (inactive). Further, the values for the z-score in experiment [8] and in experiment [9] were 0.731 (inactive) and -1.92, respectively. The composite z-score in [4] is -0.268 (inactive); in [10], -0.403.
For the molecule `Cn1c(=O)n2n(c1=O)[C@H]1[C@H](O)[C@@H]3O[C@@H]3C(=O)[C@H]1CC2`, the z-score was -0.12 in experiment [1]; 0.243 (inactive) in experiment [2]; -0.871 (inactive) in experiment [3]; -0.343 (inactive) in experiment [5]; 0.723 (inactive) in [6]; 0.463 (inactive) in experiment [7]. Besides, the z-score in experiment [8] was 0.166 (inactive); in experiment [9], -0.52. Moreover, the composite z-score in experiment [4] was 0.438 (inactive); in experiment [10] it was 0.0799.
Consider `CO[C@H]1COC(=O)[C@H](C)NC(=O)[C@@H](C)COC(=O)[C@H]2CCCN2C(=O)CC=C[C@H]1C`, for which the z-score in experiment [1] is -0.384; in experiment [2], -0.739 (inactive); in experiment [3] it was 0.0177 (inactive); in experiment [5], -0.655 (inactive); in experiment [6], -0.382 (inactive); in [7], 0.491 (inactive). Moreover, the results for the z-score in experiment [8] and in [9] were 0.206 (inactive) and -0.65, respectively. Besides, the composite z-score in experiment [4] was -2.21 (inactive); in [10] it was -0.354.
For the molecule `CO[C@H]1COC(=O)[C@@H](Cc2ccccc2)NC(=O)[C@@H](C)COC(=O)CCC[C@@H]1C`, the z-score in [1] was 0.464; in [2], -0.916 (inactive); in [3], 1.18 (inactive); in experiment [5], -1.24 (inactive); in [6], -0.726 (inactive); in [7] it was 0.285 (inactive). The z-score in [8] was 1.39 (inactive); in experiment [9] it was 0.759. The figures for the composite z-score in experiment [4] and in experiment [10] were -1.7 (inactive) and -0.0918, respectively.
For `CCOC(=O)[C@H](Cc1ccccc1)NC(=O)CCC1CC(OC(=O)NCc2cccc3ccccc23)CC2(CCCC(COC(=O)NCCC(C)C)O2)O1` (stereo not given in full), the z-score in [1] is 1.15; in experiment [2] it was -1.07 (inactive); in experiment [3] it was 1.3 (inactive); in [5], 0.238 (inactive); in experiment [6], -0.886 (inactive); in experiment [7], -0.427 (inactive). In addition, the z-score in experiment [8] is 0.319 (inactive); in experiment [9], 1.82. The composite z-score in experiment [4] is -0.619 (inactive); in experiment [10], 0.0867.
For `CO[C@@H]1COC(=O)CC=C[C@H](C)[C@H](OC)COC(=O)[C@H](C)NC(=O)CC=C[C@H]1C`, the z-score in experiment [1] is 0.774; in [2], -0.486 (inactive); in experiment [3], 0.978 (inactive); in experiment [5], -0.638 (inactive); in experiment [6], -0.363 (inactive); in [7], 0.853 (inactive). Also, the z-score in experiment [8] was -0.0907 (inactive); in experiment [9], 0.453. Moreover, the composite z-score was -0.165 (inactive) in experiment [4] and 0.0264 in [10].
For `CCCNC(=O)OC[C@H]1O[C@H](CCON=C(C)CCN2CCCc3nc(C)c(C)cc32)C=C[C@@H]1Oc1ccc(OC)cc1`, the z-score was 0.691 in experiment [1]; 0.766 (inactive) in experiment [2]; -0.291 (inactive) in experiment [3]; 0.9 (inactive) in experiment [5]; -0.295 (inactive) in experiment [6]; 0.908 (inactive) in [7]. Besides, the z-score in experiment [8] was 0.557 (inactive); in [9], 1.46. Moreover, the composite z-score is 0.0151 (inactive) in [4] and 0.284 in experiment [10].
As to `CO[C@@H]1COC(=O)[C@@H]2CCCN2C(=O)[C@@H](C)COC(=O)CC=C[C@H]1C`, the z-score in experiment [1] was 1.09; in experiment [2] it was 0.755 (inactive); in [3], 0.468 (inactive); in experiment [5], -0.749 (inactive); in experiment [6] it was 0.0994 (inactive); in [7] it was 0.207 (inactive). The z-score in experiment [8] is -0.179 (inactive); in [9], 0.189. Further, the values for the composite z-score in [4] and in experiment [10] were -0.385 (inactive) and -0.273, respectively.
Consider `COc1ccc(O[C@H]2C=C[C@@H](c3ccccc3)O[C@@H]2CON=C(C)CCC(=O)OC[C@H]2O[C@H](c3ccccc3)C=C[C@@H]2Oc2ccc(OC)cc2)cc1`, for which the z-score was 0.319 in experiment [1]; 0.917 (inactive) in experiment [2]; 0.427 (inactive) in experiment [3]; -0.868 (inactive) in [5]; 1.26 (inactive) in experiment [6]; 0.277 (inactive) in experiment [7]. Besides, the z-score in [8] is 0.434 (inactive); in experiment [9] it was 0.476. In addition, the figures for the composite z-score in experiment [4] and in experiment [10] were -0.497 (inactive) and -0.195, respectively.
On to `O=C1[C@H]2[C@H]3[C@H](O)[C@H](O)CC(=NOC[C@@H](O)COCc4ccco4)[C@@H]3CC[C@H]2C(=O)N1C[C@@H]1CCCO1`, for which the z-score was 0.188 in [1]; 0.408 (inactive) in experiment [2]; 0.59 (inactive) in experiment [3]; -0.662 (inactive) in experiment [5]; 1.1 (inactive) in [6]; 0.93 (inactive) in experiment [7]. Moreover, the z-score in experiment [8] is 1.14 (inactive); in experiment [9] it was -0.256. The composite z-score in [4] was 0.121 (inactive); in experiment [10], 0.137.
In the case of `CO[C@H]1COC(=O)[C@@H]2CCCN2C(=O)CC=C[C@@H](C)[C@H](OC)COC(=O)[C@@H](OCc2ccccc2)C=C[C@@H]1C`, the z-score in experiment [1] is -0.416; in [2], -1.72 (inactive); in experiment [3], 1.58 (inactive); in experiment [5], -1.01 (inactive); in [6], -0.965 (inactive); in experiment [7], 0.421 (inactive). In addition, the z-score in experiment [8] is 0.29 (inactive); in experiment [9], 0.552. Further, the values for the composite z-score in experiment [4] and in [10] were -2.88 (inactive) and -0.284, respectively.
Regarding `C[C@@H](ON=C1[C@H]2CCn3c(=O)n(-c4ccccc4)c(=O)n3[C@H]2[C@H](O)[C@@H]2O[C@H]12)c1cn([C@@H]2COC[C@H]2O)nn1`, the z-score in [1] was -0.311; in experiment [2], 0.337 (inactive); in experiment [3] it was -0.739 (inactive); in [5] it was 0.523 (inactive); in experiment [6] it was -1.01 (inactive); in experiment [7] it was 0.0645 (inactive). In addition, the z-score in experiment [8] is -0.317 (inactive); in experiment [9], -0.715. In addition, the composite z-score in experiment [4] is -0.642 (inactive); in [10] it was -0.189.
As to `CC(CCN1CCCc2nc(C)c(C)cc21)=NO[C@@H](C)c1cc(-c2c(C)cc(C)cc2C)no1`, the z-score in experiment [1] is -0.616; in experiment [2], -1.54 (inactive); in experiment [3] it was -0.012 (inactive); in experiment [5] it was 0.0525 (inactive); in experiment [6], 0.39 (inactive); in experiment [7], 0.898 (inactive). The z-score in experiment [8] was -0.158 (inactive); in experiment [9] it was 0.378. Besides, the composite z-score was -0.837 (inactive) in experiment [4] and 0.194 in experiment [10].
